Screening data (PubChem)
Sampled rows, rich in hits. Any-hit rate of the full collection: about 4.6%.
Vaccinia mCherry – vaccinia inhibition (mCherry reporter) | AID 720579 | Vaccinia virus mCherry reporter infection, fluorescence | 310,000 tested, 0.63% active | Potency, µM (highest dose often 36.5 µM), inactives show at the highest dose activity change, negative = inhibition, hits mostly inhibitors; calls by dose curve; tested in A549 cells; note: nearly all actives have a fitted effect of over 35% in size
VACV Venus inh – vaccinia inhibition (Venus reporter); Vaccinia virus Venus reporter expression, fluorescence; Potency, µM (doses to about 36.5 µM), for the others: top-dose activity change, negative = inhibition, usual class: inhibitors; 330,000 tested, 0.46% active; AID 720580; calls by dose curve; tested in A549 cells; note: nearly all actives have a fitted effect of over 30% in size
Lassa entry inh – inhibitors of Lassa virus binding or cell entry | AID 540256 | Potency, µM (series often up to 37.9 µM), without a hit: at the highest dose activity change, negative = inhibition, most hits filed as inhibitors | Lassa virus pseudotype entry inhibition, cell reporter | 300,000 tested, 1.2% active; calls by dose curve; tested in HEK293 cells; note: nearly all actives have a fitted effect of over 50% in size
Marburg entry inh – inhibitors of Marburg virus binding or cell entry; AID 540276; Potency, µM (doses to about 37.8 µM), for the others: at the highest dose activity change, negative = inhibition, hits mostly inhibitors; 300,000 tested, 1.8% active; Marburg virus pseudotyped entry inhibition, cell reporter; calls by dose curve; tested in HEK293 cells
HCV inh – HCV inhibition; Huh7.5.1 HCVcc-Cre infection, luciferase reporter, 44 h; Potency, µM (doses to about 41.8 µM), without a hit: top-dose activity change, negative = inhibition, most hits filed as inhibitors; 340,000 tested, 3.4% active; active = well fitted inhibition curve with a large enough effect; inconclusive = small, poorly fitted or top-dose-only effect, or another doubt; inactive = no such curve, though single readings can be large or run the other way
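Luciferase read-out (15 sec integration) after a 15 min room-temperature substrate step quantifies HCVcc-Cre infection. Cells, 1,000 per well, had compound added 4 h post-plating, then virus at ~0.5 moi, and were cultured 44 h.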
Numbers without * were called inactive; ! = not confirmed by another sample; [ ] = remark or other dose. % is set by controls: 0 for no effect and ±100 for the full control effect; potency is the fitted concentration of half-maximal effect.

`CN(N=O)c1cc(O)ccc1O` gave Lassa entry inh 16.4µM* and Marburg entry inh inconclusive.
COc1cc(CN2CCOc3ccc(CN4CCC(Oc5cccnc5)CC4)cc3C2)ccc1F was read as Vaccinia mCherry -16.8% and VACV Venus inh -10.3%.
For CCN(C[C@H]1N[C@@](CC)(C(=O)OC)[C@H]2C(=O)N(C)C(=O)[C@@H]12)C(=O)Nc1ccc(C)cc1 the results were Vaccinia mCherry inactive, VACV Venus inh inconclusive and HCV inh 3.16µM*.
CCn1ncc(CNC(=O)CCSc2nc(-c3ccco3)cc(C(F)(F)F)n2)c1C was read as Vaccinia mCherry -1.3%[1.46 µM], VACV Venus inh -12.6%, Lassa entry inh -11.6%, Marburg entry inh inconclusive and HCV inh 10µM*.
`COc1ccc(-c2nc(CN(C)C(C)c3ccon3)c(C)o2)c(C)c1C` (configuration not stated) gave Vaccinia mCherry -4.9%, VACV Venus inh -2.7%, Lassa entry inh -35.3%, Marburg entry inh inconclusive and HCV inh 10µM*.
`Cc1cc(C(=O)CCl)c(C)n1CCc1ccc(F)cc1` gave Vaccinia mCherry -8.3%, VACV Venus inh -2.4%, Lassa entry inh inconclusive, Marburg entry inh inconclusive and HCV inh inconclusive.
For C=C1C(=O)OC2C1CCC(C)C1C=CC(=O)C12C (configuration not stated) the results were Vaccinia mCherry 11.2µM*, VACV Venus inh inconclusive, Lassa entry inh inconclusive, Marburg entry inh 11.2µM* and HCV inh inconclusive.
Screening COCCCN(C(=O)c1ccccc1)c1nc(-c2ccc(OC)cc2)cs1 returned HCV inh 12.6µM*.
`CN(CC(=O)Nc1cccc(F)c1)CC(=O)Nc1cc(S(=O)(=O)N2CCOCC2)ccc1Cl` gave HCV inh 11.2µM*.
For CCN(CC)c1ccc(C(=O)OCc2cc(=O)oc3cc(O)ccc23)cc1 the results were Vaccinia mCherry inconclusive, VACV Venus inh -15.1%, Lassa entry inh 14.6µM*, Marburg entry inh inconclusive and HCV inh 22.4µM*.
N[C@@H](Cc1ccc(O)c(O)c1)C(=O)O was read as Vaccinia mCherry -12.0%, VACV Venus inh -10.7%, Lassa entry inh inconclusive, Marburg entry inh 15.8µM*! and HCV inh inconclusive.
Screening CC(CCN1CCCc2nc(C)c(C)cc21)=NO[C@@H](C)CN1CCCCc2nc(C)c(C)cc21 returned Marburg entry inh -28.4%[14.2 µM].
O=C(Nc1ccccc1)N(Cc1cccc(Cl)c1)c1ccccn1 was read as Vaccinia mCherry -7.7%, VACV Venus inh -7.5%, Lassa entry inh -7.5%[46.1 µM] and Marburg entry inh -11.3%[46.1 µM].
`CN1CCC(=C2c3ccccc3C=Cc3ccccc32)CC1` gave Vaccinia mCherry inactive, VACV Venus inh -9.2%, Lassa entry inh 8.2µM*, Marburg entry inh 7.08µM* and HCV inh inconclusive.
`CCOC(=O)c1c(NC(=O)CSc2nnc(C)s2)sc2c1CCC(C)C2` (configuration not stated) gave VACV Venus inh inconclusive, Lassa entry inh inconclusive, Marburg entry inh inconclusive and HCV inh 11.2µM*.
For COc1ccc(Nc2nc(-c3cccs3)nc3ccccc23)cc1S(=O)(=O)N1CCOCC1 the results were Vaccinia mCherry inconclusive, VACV Venus inh inconclusive and HCV inh 2.82µM*.
Screening N#Cc1ccc(N/N=C/c2cn(-c3ccccc3)nc2-c2ccccc2)c([N+](=O)[O-])c1 returned Vaccinia mCherry -7.8%, VACV Venus inh 1.8%, Lassa entry inh 3.7%, Marburg entry inh inconclusive and HCV inh 5.7%.
`Cc1ccc(S(=O)(=O)c2nc(S(=O)(=O)c3ccccc3)sc2NCCCOC(C)C)cc1` gave Vaccinia mCherry 0.8%, VACV Venus inh -8.3%, Lassa entry inh -32.6%[46.1 µM] and Marburg entry inh 3.98µM*.
NC1=NCC2c3ccccc3Cc3ccccc3N12 (configuration not stated) was read as Lassa entry inh 8.6% and Marburg entry inh inconclusive.
CCO[C@H]1[C@H](NC(=O)c2cccnc2)c2ccccc2C12CCN(C(=O)c1cc(C)n(C)n1)CC2 was read as Vaccinia mCherry -13.9% and VACV Venus inh -7.0%.
